{"source": "PubChem BioAssay (NCI)", "note": "“And” between values parts separate entries of the source, which are not always exact repeats. Equal values may be shown once. The panel holds about 83,000 compounds, 20% with a hit somewhere; the sample as a whole holds those more often.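 Step 1: grow cells in 96-well plates. Step 2: add test compound at a single concentration. Step 3: incubate 48 h. Step 4: record percent growth.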 The source made the active and inactive calls. Rule for the calls: active = growth percent below 10; inactive = the rest.", "data": [{"tested_on": "MDA-MB-468 breast", "experiment": "NCI-60 one-dose screen, 48 h (100 = growth as untreated, 0 = no growth, -100 = all killed)", "details": "10 µM unless noted", "values": [{"compound": "CC1=Nc2cnc(Nc3ccc(OCCN4CCCC4)cc3)nc2Nc2ccccc21", "growth": "57% (inactive)"}, {"compound": "CCOC(=O)C1=C(C)c2ccc(OC)c(OC)c2C1", "growth": "99.4% (inactive)"}, {"compound": "Cn1cc(C2=C(c3coc4cc(Br)ccc34)C(=O)NC2=O)c2ccccc21", "growth": "5.23% (active)"}, {"compound": "O=[N+]([O-])c1ccc2c(N=Nc3ccc4ccccc4c3O)c(O)cc(S(=O)(=O)O)c2c1", "growth": "106% (inactive)"}, {"compound": "C[N+]1=C(/C=C\\C=C\\c2ccccc2)C(C)(C)c2ccccc21", "growth": "-14.9% (active)"}, {"compound": "O=C(C(Br)C(Br)c1ccccc1)C(Br)C(Br)c1ccccc1", "note": "(stereo not given)", "growth": "-44.4% (active)"}, {"compound": "CCOC(=O)C12CCCC1=CC(=O)CC2", "note": "(stereo not given)", "growth": "110% (inactive)"}, {"compound": "C=CC(=O)NCc1ccc(Nc2nccc(-c3ccc(N4CCCC4)c(C#N)c3)n2)cc1", "growth": "15.7% (inactive)"}, {"compound": "O=C1/C(=C/c2ccc(Cl)cc2)CN(Cc2cn(CCNc3ccnc4cc(Cl)ccc34)nn2)C/C1=C\\c1ccc(Cl)cc1", "growth": "-76.2% (active)"}, {"compound": "CNC(=O)c1cc(Oc2ccc3nc(NC(=O)c4cc(C)cc(C)c4)sc3c2)ccn1", "growth": "50.2% (inactive)"}, {"compound": "CCCC(O)Cn1ncc(C(=O)OCC)c1NC(=O)NCc1cccc(F)c1", "note": "(stereo not given)", "growth": "97.3% (inactive)"}, {"compound": "CN(C)c1ccc2c(N(C)C)cc(N(C)C)nc2c1", "growth": "7.64% (active)"}, {"compound": "N#Cc1c(C(F)(F)F)cc(Nc2ccc3nc(NCCN4CCCC4)oc3c2)n2c1nc1ccccc12", "growth": "34.1% (inactive)"}, {"compound": "Cc1ccc(/C=C(\\C#N)c2cc3ccccc3[nH]2)cc1", "growth": "43.2% (inactive)"}, {"compound": "COc1ccc(C(=O)Nc2nc(-c3ccc(Cl)cc3)cs2)cc1", "growth": "95.9% (inactive)"}, {"compound": "Cc1ccc2c(c1)C(C)Cc1c(N(C)C)ncnc1N2C", "note": "(stereo not given)", "growth": "13% (inactive)"}, {"compound": "CN(C)c1ccc2cc(-c3ccc(Cl)c(Cl)c3)c(N)nc2c1", "growth": "18.9% (inactive)"}, {"compound": "O=C1c2ccccc2-c2cn(Cc3ccccc3)c3cccc(c23)C1c1cccnc1", "note": "(stereo not given)", "growth": "27.9% (inactive)"}, {"compound": "Cc1nn(-c2cc(=O)[nH]c3ccccc23)c(N)c1C#N", "growth": "110% (inactive)"}, {"compound": "Cc1ccccc1NC(=O)CN(C)C", "growth": "107% (inactive)"}, {"compound": "Cc1ccc(C(=O)Nc2ccc(CN3CCN(C)CC3)c(C(F)(F)F)c2)cc1C#Cc1cnc(N)c2ccc(C#N)cc12", "growth": "34.9% (inactive)"}, {"compound": "CCN(CC)CCCC(C)Nc1ccnc2cc(Cl)c(SCc3ccccc3)cc12", "note": "(stereo not given)", "growth": "-88.5% (active)"}, {"compound": "O=C1c2ccccc2CCC12OC2c1cn(-c2ccccc2)nc1-c1ccc(Cl)cc1", "note": "(stereo not given)", "growth": "92.5% (inactive)"}, {"compound": "COc1cc(C2CC(C3C(=O)N(C)C(=O)N(C)C3=O)=NN2c2cc(Cl)cc(Cl)c2)cc(OC)c1OC", "note": "(stereo not given)", "growth": "84.5% (inactive)"}, {"compound": "COc1cc(-c2cc(C(=O)N3CCN(C(=O)c4ccccc4NCc4cccs4)CC3)nc3cc(-c4ccccc4)nn23)cc(OC)c1OC", "growth": "64.6% (inactive)"}, {"compound": "COc1ccc(Oc2nc(Nc3ccc(N4CCOCC4)cc3)ncc2NC(=O)c2cccc(C(F)(F)F)c2)cc1", "growth": "93% (inactive)"}, {"compound": "COc1cc(OC)c(S(=O)(=O)NNC(=O)c2ccncc2)cc1C(=O)/C=C/c1ccc(C)cc1", "growth": "38.3% (inactive)"}, {"compound": "CSc1ccc(/C(=N/N=C(N)N)c2ccc(F)cc2)cc1", "growth": "-34.6% (active)"}, {"compound": "Cc1cn(C)cn1", "growth": "112% (inactive)"}, {"compound": "[O-]/[N+](=C\\c1ccccc1)CC1(O)CCCCC1", "growth": "108% (inactive)"}, {"compound": "CC1=Nc2cnc(Nc3ccc(OCCN4CCCCC4)cc3)nc2Nc2ccccc21", "growth": "63.4% (inactive)"}, {"compound": "Nc1ccn(C2OC(CO)C(O)C2O)c(=O)n1", "note": "(stereo not given)", "growth": "76% (inactive) and 106% (inactive) and 118% (inactive)"}, {"compound": "O=C(CSc1nnc(-c2cnccn2)n1-c1ccccc1)c1ccc(Cl)cc1", "growth": "97.6% (inactive)"}, {"compound": "ICCC(c1ccccc1)(c1ccccc1)c1ccccc1", "growth": "22.6% (inactive)"}, {"compound": "COc1cccc(-c2nn(C)c3sc(C(=O)NCCN4CCN(c5ccccc5F)CC4)cc23)c1", "growth": "45.9% (inactive)"}, {"compound": "CCN(CC)C(=O)CCCCCn1c2ccccc2c2c3c(c4c5ccccc5[nH]c4c21)C(=O)N(O)C3=O", "growth": "51.5% (inactive)"}, {"compound": "O=C1NC(=S)NC(=O)C1=Cc1cccc(C=C2C(=O)NC(=S)NC2=O)c1", "growth": "103% (inactive)"}, {"compound": "Cc1ccc(NC(=O)CNc2cc(C(N)=O)cc(F)c2C)c(Cl)c1", "growth": "105% (inactive)"}, {"compound": "Cc1cc(-c2ccc3nc(N)sc3c2)nc2ccc3[nH]ncc3c12", "growth": "5.34% (active)"}, {"compound": "COc1ccc(C2CC(c3ccc4ccccc4c3)=NN2/C=C2\\SC(=S)N(NC(=O)Cc3ccccc3Nc3c(Cl)cccc3Cl)C2=O)cc1", "note": "(stereo not given)", "growth": "7.11% (active)"}]}]}
